Consider eight molecules from PubChem BioAssay (NCI).

This is part of a sample that, as a whole, favours compounds with a hit. Of some 83,000 tested, about 20% had one in any assay.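 Activity criterion: percent growth below 10, measured after cells in 96-well plates were exposed to a single compound concentration for 48 hours.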 Unmarked numbers belong to inactive results. The source made the active and inactive calls.

Some test systems named below: HCT-15 colon; HT29 colon; SNB-75 CNS; SNB-19 CNS; U251 CNS; PC-3 prostate; UACC-62 melanoma; LOX IMVI melanoma; SK-MEL-28 melanoma; SK-MEL-2 melanoma; EKVX NSCLC; SN12C renal; UO-31 renal; TK-10 renal; ACHN renal; CAKI-1 renal; A498 renal; CCRF-CEM leukemia; MOLT-4 leukemia; SK-MEL-5 melanoma.
What all share (assay): NCI-60 one-dose screen, 48 h (100 = growth as untreated, 0 = no growth, -100 = all killed)
Common to all, as to details: 10 µM

With `Cc1ccc(NCC(=O)Nn2c(COc3ccccc3)nc3ccccc3c2=O)cc1`, the growth is 93% in the test with HCT-15 colon; 92.4% with HT29 colon; 23.4% with SNB-75 CNS; 6.78% (active) in the test with SNB-19 CNS; 62.2% in the test on U251 CNS; 74.2% with PC-3 prostate. Further, the growth with UACC-62 melanoma was 61.3%; with LOX IMVI melanoma, 91.6%; with SK-MEL-28 melanoma it was 91.3%; in the test with SK-MEL-2 melanoma, 87.2%; with EKVX NSCLC, 84.6%; in the test on SN12C renal it was 40.4%. Moreover, the growth in the test on UO-31 renal is 80.8%; in the test on TK-10 renal, 86.9%; in the test on ACHN renal it was 72.8%; in the test on CAKI-1 renal, 44.3%; in the test on A498 renal, 91.9%; with CCRF-CEM leukemia it was 101%. For the same molecule, the growth with MOLT-4 leukemia is 106%.

As for `Cc1ccc(/C=C(\C#N)n2nnc3c(F)cccc32)cc1`, the growth in the test on HCT-15 colon was 12.2%; in the test with HT29 colon it was 2.75% (active); in the test on SNB-75 CNS, 17.9%; with SNB-19 CNS, 23.6%; with PC-3 prostate, 24.7%; in the test with SK-MEL-5 melanoma it was -23.5% (active). The growth in the test with UACC-62 melanoma is 36.8%; with LOX IMVI melanoma, -9.47% (active); in the test with SK-MEL-28 melanoma, 28.8%; in the test on SK-MEL-2 melanoma it was 16.5%; in the test with EKVX NSCLC, 28.8%; in the test on SN12C renal, 4.19% (active). For the same molecule, the growth in the test with UO-31 renal was 15.2%; with TK-10 renal, 0.416% (active); in the test on ACHN renal, 19.7%; in the test with CAKI-1 renal it was 21.8%; in the test with A498 renal, 71.8%; with CCRF-CEM leukemia, 10.1%.

On to `Cc1ccc(C(C)C)cc1NC(=O)c1ccccc1O`, for which the growth in the test on HCT-15 colon is 35%; with HT29 colon it was 103%; with SNB-75 CNS, 46.4%; in the test with SNB-19 CNS it was 37.2%; with PC-3 prostate, 33.4%; with SK-MEL-5 melanoma it was -45.5% (active). Besides, the growth was 9.83% (active) with UACC-62 melanoma; 40.1% in the test with LOX IMVI melanoma; 31.1% in the test on SK-MEL-28 melanoma; 25.4% in the test on SK-MEL-2 melanoma; 49.7% with EKVX NSCLC; 37.8% with SN12C renal. Moreover, the growth in the test with UO-31 renal is 16.6%; with TK-10 renal it was 69.4%; in the test with ACHN renal it was 44.7%; with CAKI-1 renal it was 32.3%; with A498 renal it was 67.8%; in the test with CCRF-CEM leukemia it was 24.5%.

Take `CC1=C2C(=C[C@@](C)(CO)[C@@H]2O)/C(=N\N)[C@](C)(O)C12CC2`: the growth in the test with HCT-15 colon is -17.1% (active); in the test on HT29 colon, -11% (active); with SNB-75 CNS, -85.1% (active); in the test on SNB-19 CNS it was -16% (active); in the test with U251 CNS it was 12%; in the test with PC-3 prostate, 6.9% (active). Moreover, the growth was -81.7% (active) with UACC-62 melanoma; -64.3% (active) in the test with LOX IMVI melanoma; -67.2% (active) with SK-MEL-28 melanoma; -100% (active) with SK-MEL-2 melanoma; 0.386% (active) in the test with SN12C renal; -29.2% (active) in the test with UO-31 renal. The growth in the test with TK-10 renal is 1.74% (active); with ACHN renal, -18.6% (active); in the test with CAKI-1 renal, 1.03% (active); in the test with A498 renal, -27.8% (active); in the test with CCRF-CEM leukemia it was 18.8%; in the test with MOLT-4 leukemia, 3.48% (active).

Turning to `O=C(CSc1nnc(-c2ccc3nc(-c4ccc(Cl)cc4)[nH]c3c2)o1)Nc1ccc(Br)cc1`, the growth is -64.2% (active) in the test with HCT-15 colon; -15.8% (active) with HT29 colon; 5.11% (active) in the test with SNB-75 CNS; -26.6% (active) in the test with SNB-19 CNS; 5.11% (active) in the test on PC-3 prostate; -36.9% (active) with SK-MEL-5 melanoma. In addition, the growth in the test with UACC-62 melanoma is -90.8% (active); in the test with LOX IMVI melanoma it was -100% (active); with SK-MEL-28 melanoma, -94.4% (active); with SK-MEL-2 melanoma, -69.6% (active); in the test with EKVX NSCLC, 27.9%; in the test on SN12C renal, -89.2% (active). For the same molecule, the growth in the test with UO-31 renal is 21.9%; in the test on TK-10 renal, 86%; in the test with ACHN renal, -62.5% (active); with CAKI-1 renal, -27.8% (active); in the test on A498 renal it was 66.1%; in the test on CCRF-CEM leukemia it was 6.06% (active). For the same molecule, the growth in the test with MOLT-4 leukemia was -0.919% (active).

Consider `COc1ccc(Nc2nc(N)n(Cc3cccc(Br)c3)n2)cc1`, for which the growth with HCT-15 colon is 8.53% (active); with HT29 colon, 31.9%; in the test with SNB-75 CNS, 11.7%; in the test on SNB-19 CNS, 18.6%; with U251 CNS, 24.7%; in the test on PC-3 prostate, 13.1%. Also, the growth was 2.3% (active) in the test on UACC-62 melanoma; -67.3% (active) in the test with LOX IMVI melanoma; 5.84% (active) with SK-MEL-28 melanoma; -35.7% (active) in the test with SK-MEL-2 melanoma; 6.36% (active) in the test with EKVX NSCLC; 14.7% in the test with SN12C renal. The growth is 0.264% (active) with UO-31 renal; 24.9% in the test with TK-10 renal; 1.18% (active) in the test with ACHN renal; 8.17% (active) in the test with CAKI-1 renal; -19.5% (active) in the test with A498 renal; 10.2% in the test on CCRF-CEM leukemia. Further, the growth in the test with MOLT-4 leukemia was 9.01% (active).

Turning to `COc1cc(/C=C/C(=O)c2ccc(C(F)(F)F)cc2)ccc1Oc1nc(Nc2ccc(F)cc2)nc(N(C)C)n1`, the growth was 70% in the test on HCT-15 colon; 74.1% with HT29 colon; 99.7% in the test on SNB-75 CNS; 83% in the test on SNB-19 CNS; 74.2% in the test on U251 CNS; 76% in the test on PC-3 prostate. Further, the growth in the test on UACC-62 melanoma is 57.7%; with LOX IMVI melanoma it was 46.9%; in the test with SK-MEL-28 melanoma it was 85.9%; in the test with SK-MEL-2 melanoma, 78.4%; in the test with EKVX NSCLC it was 66%; in the test on SN12C renal it was 69.6%. Besides, the growth in the test with UO-31 renal is 50.3%; with TK-10 renal, 88.5%; in the test on ACHN renal, 84.2%; with CAKI-1 renal, 69.6%; in the test with A498 renal it was 94.4%; in the test on CCRF-CEM leukemia, 64.8%. In the test with MOLT-4 leukemia, the growth is 40.7%.

As for `CCN1CCN(c2ccc(NC(=O)Nc3ccc(-c4cc(C(=O)NC)c5ncccc5n4)cc3)cc2C(F)(F)F)CC1`, the growth in the test on HCT-15 colon is -100% (active); in the test with HT29 colon, -100% (active); in the test on SNB-75 CNS, -95% (active); in the test on SNB-19 CNS, -100% (active); with U251 CNS, -96.3% (active); with PC-3 prostate it was -77.9% (active). Further, the growth with UACC-62 melanoma is -99% (active); with LOX IMVI melanoma it was -100% (active); in the test with SK-MEL-28 melanoma, -100% (active); in the test with SK-MEL-2 melanoma, -72.8% (active); in the test with EKVX NSCLC, -100% (active); in the test on SN12C renal it was -96.5% (active). In addition, the growth was -100% (active) with UO-31 renal; -98.9% (active) in the test on TK-10 renal; -100% (active) with ACHN renal; -100% (active) in the test with CAKI-1 renal; -98.4% (active) with A498 renal; -52.5% (active) in the test on CCRF-CEM leukemia.
